Measurements from PubChem BioAssay (NCATS).
The source made the active and inactive calls. Calls follow the shape of the dose curve; as a rule, active = well fitted curve in the direction sought with a large enough effect; inconclusive = small, poorly fitted or top-dose-only effect, or effect the other way, or another doubt; inactive = no such curve, though single readings can be large or run the other way.

assay: Inducers of the Endoplasmic Reticulum Stress Response (ERSR) in human glioma: Validation (AID 504836); conditions: human glioma cells, ER stress response reporter; series mostly up to 38.3 µM
How it was run: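 Stably transfected U87-MG human glioma cells carrying a GRP78-based luminescent sensor were seeded at 1000 cells/well, pin-dosed with compounds and incubated 16 h. Luciferase reagent was then added, and end-point luminescence was read after 10 min at room temperature.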

Row | SMILES | outcome
1 | CNCCC(Oc1ccc(C(F)(F)F)cc1)c1ccccc1 (centres undefined) | inactive
2 | CC(=O)N[C@@H](CS)C(=O)O | inactive
3 | Nc1nnc(-c2cccc(Cl)c2Cl)c(N)n1 | inactive
4 | CC1=NS(=O)(=O)c2cc(Cl)ccc2N1 | inactive
5 | OCCN1CCN(CCCN2c3ccccc3Sc3ccc(C(F)(F)F)cc32)CC1 | inactive
6 | CN[C@H]1CC[C@@H](c2ccc(Cl)c(Cl)c2)c2ccccc21 | inactive
7 | CN(C)CCCN1c2ccccc2CCc2ccc(Cl)cc21 | inactive
8 | CC(C)[N+](C)(CCOC(=O)C1c2ccccc2Oc2ccccc21)C(C)C | inactive
9 | NC(=O)c1cn(Cc2c(F)cccc2F)nn1 | inactive
10 | CC(C)NCC(O)COc1cccc2[nH]ccc12 (centres undefined) | inactive
11 | C[C@]12CC[C@@H]3c4ccc(O)cc4C[C@@H](CCCCCCCCCS(=O)CCCC(F)(F)C(F)(F)F)[C@H]3[C@@H]1CC[C@@H]2O (some centres undefined) | inactive
12 | CCN(CC)CCNC(=O)c1cc(Cl)c(N)cc1OC | inactive
13 | O=C(c1ccccc1)c1ccc2n1CCC2C(=O)O (centres undefined) | inactive
14 | CC(CN(C)C)CN1c2ccccc2CCc2ccccc21 (centres undefined) | inactive
15 | Cc1cnc(C(=O)NCCc2ccc(S(=O)(=O)NC(=O)NC3CCCCC3)cc2)cn1 | inactive
16 | COc1cc2nc(N(C)CCCNC(=O)C3CCCO3)nc(N)c2cc1OC (centres undefined) | inactive
17 | CN1CCN(CCCN2c3ccccc3Sc3ccc(C(F)(F)F)cc32)CC1 | inactive
18 | O=c1n(CCCN2CCN(c3cccc(Cl)c3)CC2)nc2ccccn12 | inactive
19 | COc1ccc([C@@H]2Sc3ccccc3N(CCN(C)C)C(=O)[C@@H]2OC(C)=O)cc1 | inactive
